Screens from PubChem BioAssay.
Cy5 interf NS3h: counter-screen for HCV NS3 helicase inhibitors: fluorescence interference; AID 720488; fluorescence interference ratio at 100 µM; 16,000 tested, 6% active; Cy5-dT15 DNA with NS3h; actives lie on both sides; signal over control mean, under 1 quenches;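 active = compound fluorescence over control fluorescence at most 0.8, a quencher, or at least a set upper limit, an enhancer; inactive = ratio between 0.8 and the set upper limit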
NS3h inh CB: blocks HCV NS3 helicase binding to DNA | NS3h Cy5-dT15 DNA binding, fluorescence polarization | inhibition, % at 100 µM | 16,000 tested, 1.6% active | AID 687043;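 active = inhibition above the average over every tested compound plus 3 SD, cut at about 40% in these data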
NS3h confirm: confirmation of hepatitis C virus NS3 helicase inhibitors. shares compounds with NS3h inh CB. NS3h binding to Cy5-dT15 DNA, fluorescence polarization. inhibition, % at 100 µM. 240 tested, 20% active;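 active = percent inhibition of 50% or more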
SSB FP counter: counter-screen for HCV NS3 helicase inhibitors: E. coli SSB binding. inhibition, % at 100 µM. shares compounds with NS3h inh CB. 240 tested, 40% active. E. coli SSB binding Cy5-dT15, fluorescence polarization;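 active = inhibition of at least 50%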;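 note: displacers lower Cy5 polarization so higher inhibition means more SSB displaced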
Target sequence (P0AGE0 whole entry, looked up): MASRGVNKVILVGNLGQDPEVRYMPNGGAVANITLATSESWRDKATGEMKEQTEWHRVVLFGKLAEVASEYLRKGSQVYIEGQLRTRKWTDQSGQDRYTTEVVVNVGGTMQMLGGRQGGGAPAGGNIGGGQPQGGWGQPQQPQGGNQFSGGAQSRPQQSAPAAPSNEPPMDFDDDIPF
Cy5 SSB interf: counter-screen for HCV NS3 helicase inhibitors: fluorescence interference; shares compounds with NS3h inh CB; Cy5-dT15/E. coli SSB fluorescence interference; actives lie on both sides; fluorescence interference ratio at 100 µM; 240 tested, 8% active;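 active = fluorescence interference ratio at or above 1.2, signal boosting, or at or below 0.8, signal quenching; inactive = ratio between 0.8 and 1.2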;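 note: ratio of compound well signal to mean negative control signal so 1 means no effect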
Cy5 interf conf: Cy5 fluorescence interference, confirmation counter-screen; shares compounds with NS3h inh CB; Cy5-dT15 DNA/NS3h fluorescence interference counterscreen; fluorescence interference ratio at 100 µM, hits read low; 240 tested, 44% active;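 active = fluorescence interference ratio at or below 0.8 quencher or at or above a set limitenhancer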;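 note: ratio of compound fluorescence to mean of negative controls so 1 means no interference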
* = called active by the depositor; x = no result shown. Compounds with a hit are over-represented: about 6.9% of the library has one in this group of screens.

SMILES | Cy5 interf NS3h | NS3h inh CB | NS3h confirm | SSB FP counter | Cy5 SSB interf | Cy5 interf conf
Cc1cc(C)c(N2C(=O)NC(=O)/C(=C/c3ccc([N+](=O)[O-])o3)C2=O)c(C)c1 | 0.92 | 52* | 20 | 94* | 0.94 | 0.75*
O=C(CCN1C(=O)/C(=C\c2cccs2)SC1=S)Nc1cccc(C(=O)O)c1 | 1 | 9 | x | x | x | x
O=C(COc1ccccc1)Nc1ccncc1 | 1.1 | 0 | x | x | x | x
O=C(N/C(=C/c1cccs1)c1nc2ccccc2[nH]1)c1ccccc1 | 1 | 23 | 20 | 36 | 0.96 | 0.77*
O=P(c1ccccc1)(c1ccccc1)C1COCCO1 (stereo not drawn) | 0.84 | 5 | x | x | x | x
O=C1NC(=O)N(c2ccc(Cl)cc2)C(=O)/C1=C/c1cc(I)c(O)c([N+](=O)[O-])c1 | 1 | 78* | 43 | 92* | 0.92 | 0.96
O=C(Nc1ccc(Cl)c(Cl)c1)C1CC(=O)N(c2cccc([N+](=O)[O-])c2)C1 (stereo not drawn) | 1.1 | 39 | 0 | 14 | 0.97 | 0.94
COc1cc(C=C2C(=O)NC(=O)NC2=O)cc(Br)c1OCc1ccc([N+](=O)[O-])cc1 | 0.73* | 73* | 19 | 44 | 0.85 | 0.58*
COc1ccc(N2C(=O)NC(=O)/C(=C\c3cc(OC)c(OC)cc3OC)C2=O)cc1 | 1 | 1 | x | x | x | x
CCCC(=O)N1CCN(c2ccc(C(=O)c3ccccc3)cc2F)CC1 | 1 | -2 | x | x | x | x
N#Cc1c(N)c(C#N)c(-c2ccco2)c2c1CCCC2 | 0.96 | 32 | 17 | 21 | 0.98 | 0.92
COc1cc(C=C2C(=O)NC(=O)NC2=O)cc(I)c1OCc1ccc([N+](=O)[O-])cc1 | 0.48* | 54* | 16 | 31 | 0.91 | 0.59*
COc1ccc(C(=O)Nc2cc3nn(-c4ccc(OC)cc4)nc3cc2C)cc1 | 0.99 | 18 | x | x | x | x
O=C1N/C(=N\N=C/c2ccccc2O)SC1Cc1ccccc1 (stereo not drawn) | 1.1 | -5 | x | x | x | x
CCOC(=O)C1=C(O)/C(=C/c2ccc(OC)c(OC)c2)SC1=Nc1ccc([N+](=O)[O-])cc1 | 0.99 | -37 | x | x | x | x
Cc1c(Cl)cccc1NC(=O)C(=O)NC1CC(C)(C)NC(C)(C)C1 | 1 | -7 | x | x | x | x
O=C(Nc1nnc(CSCc2ccccc2)s1)c1cccc2ccccc12 | 1.1 | 19 | x | x | x | x
COc1cc(C=C2C(=O)NC(=S)NC2=O)cc(Br)c1O | 1 | 31 | x | x | x | x
CC(=O)Nc1ccc(C(=O)NCc2ccccn2)cc1 | 1.1 | 2 | x | x | x | x
CCOc1ccccc1N(CC(=O)Nc1ccccc1C(=O)OC)S(=O)(=O)c1ccccc1 | 0.92 | 9 | x | x | x | x
CC(=O)CCc1c(C)[nH]c2c(Cl)cccc2c1=S | 0.98 | 3 | x | x | x | x
C=CCOc1ccccc1/C=C1/C(=O)ON=C1c1ccc(Cl)cc1 | 1 | 53* | 34 | 20 | 0.93 | 0.86
O=C1NC(=S)N(c2ccccc2)C(=O)/C1=C/c1ccc(-c2ccc(Cl)c(C(=O)O)c2)o1 | 1 | 93* | 40 | 90* | 0.95 | 0.78*
COc1cccc(C2NC(=O)NC(C)=C2C(=O)Nc2ccccc2Cl)c1OC (stereo not drawn) | 0.99 | 4 | x | x | x | x
O=C1C2C3CCC(O3)C2C(=O)N1c1ccccn1 (stereo not drawn) | 0.96 | 2 | x | x | x | x
SMILES | Cy5 interf NS3h | NS3h inh CB | NS3h confirm | SSB FP counter | Cy5 SSB interf | Cy5 interf conf
CC(Oc1ccc(Br)cc1)C(=O)N/N=C\c1ccccc1O (stereo not drawn) | 1 | 4 | x | x | x | x
O=C(CC1S/C(=N/N=C\c2ccccc2)NC1=O)Nc1ccc(C(=O)O)cc1 (stereo not drawn) | 1.1 | 128* | 53* | 101* | 0.87 | 0.78*
COc1cc(OC)cc(C(=O)Nc2cc(C)ccc2C)c1 | 0.99 | 10 | x | x | x | x
O=C(NC(=S)Nc1cccc(NC(=O)c2ccco2)c1)c1ccco1 | 0.86 | 42* | x | x | x | x
O=C1/C(=C\c2ccc(-c3cccc(Cl)c3)o2)SC(=S)N1CCS(=O)(=O)O | 0.84 | 84* | 46 | 98* | 0.82 | 0.88
O=C1NC(=S)S/C1=C\c1ccc(Oc2ccc([N+](=O)[O-])cn2)cc1 | 1 | 39 | 26 | 4 | 0.98 | 0.72*
COc1ccc(CN2C(=O)NC(=O)/C(=C\C=C\c3ccco3)C2=O)cc1 | 0.9 | 19 | x | x | x | x
O=C1C=CC(=O)N1c1ccc([N+](=O)[O-])cc1Br | 0.92 | 88* | 62* | 0 | 0.94 | 0.76*
